Compound activity as filed in PubChem BioAssay.
HT1080 IDH1KD tx: qHTS for induction of synthetic lethality in tumor cells producing 2HG: qHTS for the HT-1080-IDH1KD cell line | 360,000 tested, 2% active | Potency, µM (series often up to 46.1 µM), for inactives: at the highest dose activity, negative = toxicity, usual class: cytotoxic | HT-1080 IDH1 knockdown viability, ATP luminescence, 48 h;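 further: 0% = DMSO wells and -100% = cell-free medium wells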
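Assay cells: HT-1080 with IDH1 knockdown, 750 per well, RPMI/5% FBS. Exposure: 48 h at 37 °C following 2 h pre-incubation. Read: CellTiter-Glo luminescence; fitted concentration-response, curve class assigned.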
KB-V1 cytotox: qHTS assay for MDR1-selective chemotherapeutics: Primary screen using the drug-selected MDR subline cells KB-V1. AID 1347076, 2019. Potency, µM (doses to about 46.1 µM), usual class: cytotoxic. KB-V1 MDR cells viability, CellTiter-Glo, 72 h. 400,000 tested, 3.4% active; further: nearly all actives have a fitted effect of over 60% in size
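Cytotoxicity via CellTiter-Glo luminescence after 72 h compound exposure at 37 degrees C. Cells: drug-selected KB-V1 line, DMEM phenol-red free plus 10% FBS. Compounds tested at multiple concentrations; normalized data fitted to concentration-effect curves.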
DT40 TDP1 CPT: qHTS for Inhibitors of human tyrosyl-DNA phosphodiesterase 1 (TDP1): qHTS in cells in presence of CPT; chicken DT40 Tdp1-/-;hTDP1 cells + 20 nM CPT, ATP luminescence, 48 h; Potency, µM (doses to about 46.2 µM), for inactives: top-dose activity change, negative = growth inhibition, most hits filed as inhibitors; 420,000 tested, 12% active; AID 686979, 2013; further: nearly all actives have a fitted effect of over 55% in size
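Cell growth measured by CellTiter-Glo luminescence after a minimum 48 h, 37 C compound exposure with 20 nM CPT in Tdp1-knockout DT40 cells stably expressing hTDP1, seeded 400/well; qHTS titration format.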
TDP1 cell noCPT: qHTS for Inhibitors of human tyrosyl-DNA phosphodiesterase 1 (TDP1): qHTS in cells in absence of CPT | DT40 Tdp1-/- hTDP1 cells, no CPT, ATP luminescence, 48 h | Potency, µM (doses to about 46.2 µM), for the others: top-dose activity change, negative = growth inhibition, actives largely listed as inhibitors | 420,000 tested, 15% active; further: nearly all actives have a fitted effect of over 55% in size
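Growth of hTDP1-complemented DT40 Tdp1-knockout cells is measured by ATP luminescence after at least 48 hr compound exposure at 37 °C, with DMSO substituting for the 20 nM CPT used in the parallel screen.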
HT1080-NT tox: qHTS for induction of synthetic lethality in tumor cells producing 2HG: qHTS for the HT-1080-NT fibrosarcoma cell line; AID 686970, 2013; Potency, µM (series often up to 46.1 µM), for the others: at the highest dose activity, negative = less viability, usual class: cytotoxic; HT-1080-NT fibrosarcoma viability, CellTiter-Glo ATP luminescence, 48 h; 360,000 tested, 1.6% active;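 further: NT is the 2HG producing partner of a matched IDH1 knockdown line; 0% = DMSO-treated cells and -100% = media-only wells without cells; nearly all actives have a fitted effect of over 55% in size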
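750 cells/well, RPMI + 5% FBS; 2 h settle, compound pin-transfer, 48 h at 37 degrees C. CellTiter-Glo 10 min RT, luminescence. Normalized to DMSO and media-only wells.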
KB-3-1 tox: qHTS assay for MDR1-selective chemotherapeutics: Primary screen using the parental adenocarcinoma cell KB-3-1; KB-3-1 viability, CellTiter-Glo ATP luminescence, 72 h; Potency, µM (series often up to 46.1 µM), most hits filed as cytotoxic; 400,000 tested, 1.4% active; AID 1347075, 2019; further: nearly all actives have a fitted effect of over 60% in size
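Using CellTiter-Glo luminescence, growth of non-resistant KB-3-1 adenocarcinoma cells is assessed 72 h after pin-tool compound addition at 37 °C. Normalized responses across the concentration series yield fitted curves.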
* marks the source's active call; other numbers are inactive results; [ ] = remark or other dose. Most compounds without a hit are left out; they make up all but 19% or so of the library. The call rests on the fitted dose curve; in most records, active means well fitted curve in the direction sought with a large enough effect; inconclusive means small, poorly fitted or top-dose-only effect, or another doubt; inactive means no such curve, though single readings can be large; an effect the other way counts as inactive or inconclusive. Unless noted, on the % scale 0 is the no-effect control and ±100 the full control effect; potency means the concentration at half of the fitted maximal effect.

COc1ccc(CCn2c(=O)c3cccnc3n(CC(=O)Nc3ccc(C)cc3C)c2=O)cc1OC was read as KB-V1 cytotox inactive, DT40 TDP1 CPT inconclusive, TDP1 cell noCPT inconclusive and KB-3-1 tox inactive.
For CCN(CC)CCN1c2ccccc2Sc2ccc3ccccc3c21 the results were HT1080 IDH1KD tx inconclusive, KB-V1 cytotox inactive, DT40 TDP1 CPT -17%, TDP1 cell noCPT 16µM*, HT1080-NT tox inconclusive and KB-3-1 tox inactive.
For COc1ccc(NC(=O)/C(C#N)=C/c2ncc([N+](=O)[O-])n2C)c(OC)c1 the results were HT1080 IDH1KD tx -5%, KB-V1 cytotox inactive, DT40 TDP1 CPT inconclusive, TDP1 cell noCPT inconclusive, HT1080-NT tox -7% and KB-3-1 tox inactive.
`Cn1nc2c(c1C(=O)N1CCCC(C(=O)c3cc(F)ccc3F)C1)CCCC2` (configuration not stated) gave HT1080 IDH1KD tx -3%, KB-V1 cytotox inactive, DT40 TDP1 CPT 16µM*, TDP1 cell noCPT -36%, HT1080-NT tox -8% and KB-3-1 tox inactive.
Cc1cccc(OCC(=O)N(Cc2nnc(-c3ccccc3Cl)o2)C2CC2)c1 was read as HT1080 IDH1KD tx -4%, KB-V1 cytotox inactive, DT40 TDP1 CPT 16µM*, TDP1 cell noCPT inconclusive, HT1080-NT tox 3%[9.24 µM] and KB-3-1 tox inactive.
`Cc1cc(NC(=O)COC(=O)c2oc3c(ccc4ccccc43)c2C)no1` gave HT1080 IDH1KD tx 1%, KB-V1 cytotox inconclusive, DT40 TDP1 CPT inconclusive, TDP1 cell noCPT 16µM*, HT1080-NT tox 11% and KB-3-1 tox inconclusive.
For Fc1ccccc1-c1nc(NCc2ccco2)c2ccccc2n1 the results were HT1080 IDH1KD tx -9%, KB-V1 cytotox inactive, DT40 TDP1 CPT 24%, TDP1 cell noCPT -14%, HT1080-NT tox -10% and KB-3-1 tox inactive.
`CCCN1C2CCCC1CC(NC(=O)Nc1cccc(C(C)=O)c1)C2` (configuration not stated) gave HT1080 IDH1KD tx 12%, KB-V1 cytotox inactive, DT40 TDP1 CPT -14%, TDP1 cell noCPT 2%, HT1080-NT tox 13% and KB-3-1 tox inactive.
Screening O=C(Nc1cccc(Cl)c1Cl)c1ccc2c(c1)N(Cc1cccc(Cl)c1)C(=O)c1ccccc1S2(=O)=O returned KB-V1 cytotox inactive and KB-3-1 tox inactive.
O=C(NC12CC3CC(CC(C3)C1)C2)c1ccc(-c2ccc(Cl)cc2)o1 was read as HT1080 IDH1KD tx inconclusive, KB-V1 cytotox inconclusive, DT40 TDP1 CPT 23µM*, TDP1 cell noCPT 18µM*, HT1080-NT tox -16% and KB-3-1 tox inconclusive.
For CCN1CCN(CCC(=O)Nc2ccc(Br)cc2)CC1 the results were HT1080 IDH1KD tx -6%, KB-V1 cytotox inactive, DT40 TDP1 CPT -26%, TDP1 cell noCPT -1%, HT1080-NT tox 0% and KB-3-1 tox inactive.
Screening COc1cccc(/C=N/NC(=S)NC2CC3CC2C2C=CCC32)c1O (configuration not stated) returned HT1080 IDH1KD tx -11%, KB-V1 cytotox inactive, DT40 TDP1 CPT inconclusive, TDP1 cell noCPT 29µM*, HT1080-NT tox -3% and KB-3-1 tox inactive.
`CN(C)C(=O)CNc1ccn2nc(-c3cccc(OCCN4CCOCC4)c3)cc2n1` gave HT1080 IDH1KD tx 14%, KB-V1 cytotox inactive, DT40 TDP1 CPT 11%, TDP1 cell noCPT -27%, HT1080-NT tox -1% and KB-3-1 tox inactive.
For Cc1ccc(Cl)cc1N(C)C(=O)c1cc2ccc3cccnc3c2[nH]1 the results were DT40 TDP1 CPT 6.5µM* and TDP1 cell noCPT 8.2µM*.
`Clc1cccc(N2CCN(c3ncnc4c3nc3n4CCCCC3)CC2)c1` gave KB-V1 cytotox 15µM*, DT40 TDP1 CPT 15µM*, TDP1 cell noCPT 10µM* and KB-3-1 tox 13µM*.
`O=C(NCc1ccccc1)c1cc2ccc3cccnc3c2[nH]1` gave KB-V1 cytotox inactive, DT40 TDP1 CPT inconclusive, TDP1 cell noCPT inconclusive and KB-3-1 tox inactive.
`Cc1ncc(CN2CCC(C(=O)Nc3ccc(Oc4cccnc4)cc3)CC2)cn1` gave HT1080 IDH1KD tx -9%, KB-V1 cytotox inconclusive, DT40 TDP1 CPT inconclusive, TDP1 cell noCPT -24%, HT1080-NT tox -8% and KB-3-1 tox inactive.
COc1ccccc1OCCNC(=O)C(=O)c1c[nH]c2ccccc12 was read as HT1080 IDH1KD tx 1%, KB-V1 cytotox inactive, DT40 TDP1 CPT -22%, TDP1 cell noCPT -16%, HT1080-NT tox 0% and KB-3-1 tox inactive.
`C=C1CCC(O)C2(C)CCC3C(C)C(=O)OC3C12O` (configuration not stated) gave HT1080 IDH1KD tx 5%, KB-V1 cytotox inactive, DT40 TDP1 CPT 31%, TDP1 cell noCPT 21%, HT1080-NT tox 6% and KB-3-1 tox inactive.
For O=C(CCCCCCCCC(=O)N1CCCCC1)N1CCCCC1 the results were HT1080 IDH1KD tx 3%, KB-V1 cytotox 2.3µM*, DT40 TDP1 CPT inconclusive, TDP1 cell noCPT inconclusive, HT1080-NT tox 8% and KB-3-1 tox inconclusive.
`O=C(NC(=S)Nc1ccccc1O)c1ccc(-c2ccc(Cl)cc2)o1` gave HT1080 IDH1KD tx inconclusive, KB-V1 cytotox inactive, DT40 TDP1 CPT 23µM*, TDP1 cell noCPT 16µM*, HT1080-NT tox inconclusive and KB-3-1 tox inconclusive.
`COC(=O)CN1CCN(C(=O)c2ccco2)CC1` gave HT1080 IDH1KD tx 16%, KB-V1 cytotox inactive, DT40 TDP1 CPT 1%, TDP1 cell noCPT 4%, HT1080-NT tox 20% and KB-3-1 tox inactive.
For COCC(C)n1c(C)cc(C(=O)CN2c3cccc4cccc(c34)S2(=O)=O)c1C (configuration not stated) the results were HT1080 IDH1KD tx 1%, KB-V1 cytotox inactive, DT40 TDP1 CPT -27%, TDP1 cell noCPT inconclusive, HT1080-NT tox 0% and KB-3-1 tox inactive.
For COCCn1cnc2c1c(=O)[nH]c(=O)n2Cc1ccccc1 the results were HT1080 IDH1KD tx 5%, KB-V1 cytotox inactive, DT40 TDP1 CPT 1%, TDP1 cell noCPT -13%, HT1080-NT tox 7% and KB-3-1 tox inactive.
